# Measured values taken from ChEMBL document CHEMBL4513216, “Probing the Open Global Health Chemical Diversity Library for Multistage-Active Starting Points for Next-Generation Antimalarials” (ACS Infect Dis, 2020).
# The whole screen tested about 69,000 compounds, of which about 8,600 (12%) showed an effect of 50% or more. Many of the other results were omitted from the sample, so strong results are more common in it than they were.
# System: Plasmodium berghei
# Test: Screen against P. berghei liver stage (PbLuc), transformed with Luciferase, at 10uM
# Assay type: functional, HepG2
# Details: tested at 10 uM
row,Structure (SMILES),INHIBITION
1,O=C1N(Cc2cccc(F)c2)CCC12CCN(c1ccccn1)CC2,-15.9%
2,N#Cc1ccc(C(=O)NCCCNc2ccc(C(F)(F)F)cn2)cc1,42.7%
3,Cc1ccc(CN2CCc3c(CN(C)C)n[nH]c3C2)s1,13.7%
4,O=C(c1ccncc1)N1CCCn2c(CN3CCCCC3)nnc2C1,31.8%
5,CC(=O)N1CCCC(c2nc(N(C)C)ncc2-c2ccccc2)C1 (stereo not drawn),9.98%
6,CN1CCN(c2ncccc2CNc2ncccc2C#N)CC1,-29.4%
7,COc1cccc(CN(C)C(=O)CCC(=O)c2ccc(Cl)cc2)c1OC,40.1%
8,CC(C)OCc1ccc(CNc2cncc(-n3cccn3)n2)cc1,80.6%
9,CCCN1CCN(Cc2cc3cc(OCC)ccc3[nH]c2=O)CC1,6.67%
10,Cn1cc(-c2nnc3sc(C4CC4)nn23)cn1,0.87%
11,Cc1nn(C)cc1-c1cc(C(=O)N2CCc3ncc(Cl)cc3C2)on1,7.15%
12,O=C(c1ccc(C2CCCN2C(=O)c2ccc[nH]2)s1)N1CCSCC1 (stereo not drawn),-32.2%
13,c1cc(COC[C@H]2CCC[C@]23CNCCO3)ccn1,53%
14,Cc1cc(-c2cc(S(=O)(=O)N3C[C@H](C4CC4)[C@@H](N)C3)c(C)s2)on1,45.3%
15,C[C@@H]1CCC[C@H](C)N1CC(=O)N1CCc2[nH]c(-c3ccccc3)nc2C1,64.8%
16,Cc1noc(CCCC(=O)NC(C)c2ccccn2)n1 (stereo not drawn),13.9%
17,CCn1cc(Cn2cc(Cl)c(N)n2)c(C)n1,-18.8%
18,O=C(C1CCOCC1)N1CCO[C@@H]2[C@@H](OCc3ccncc3)CC[C@@H]21,23.6%
19,CN(C)Cc1nc2c(o1)CN(C(=O)c1ccncc1F)C2,24.9%
20,Cc1cc(-c2ccccc2C(=O)O)nc(C2CCCCN2C)n1 (stereo not drawn),59%
21,COc1ccc(CN2CCOC3(CCCN(c4nnc(C)o4)C3)C2)cc1 (stereo not drawn),31.8%
22,CCSc1ccc(C(=O)N2CCC3(CCC(=O)N(C)C3)CC2)s1,20.3%
23,Cc1oc(-c2cccs2)nc1C(=O)N1CCCC1Cn1cccn1 (stereo not drawn),36.1%

row,Structure (SMILES),INHIBITION
1,CCOc1ccc2[nH]c(=O)c(CN3CCCC(CO)(CO)C3)cc2c1,-46.4%
2,Cc1nc(O)cc(CCNC(=O)c2ccccc2N2CCCC2)n1,18.5%
3,CCOc1cc(C)nc(N2CCN(C(=O)c3cn[nH]c3CC)CC2)n1,44.1%
4,CC(C)Cc1cc(C(=O)N2CC(OCc3ccccc3F)C2)n(C)n1,43.2%
5,CCS(=O)(=O)c1ncc(CN2CCCC2)n1CCc1ccccc1,13%
6,O=C(N1CCCCC1)N1CCCC1c1nnc2n1CCNC2 (stereo not drawn),36.6%
7,CN(C(=O)C1CCCC1)C(c1cccc(F)c1)c1ccccn1 (stereo not drawn),5.7%
8,CC(=O)N1CCN(C(=O)c2sc(-c3ccccc3F)nc2C)CC1,-10.8%
9,CC(C)OCCC(=O)NCCC(=O)N1CCN(c2ccccn2)CC1,14.2%
10,CCCc1noc(C(C)N(CC)Cc2ccco2)n1 (stereo not drawn),-30.5%
11,O=C1CCC(=O)N1c1nn(Cc2ccccc2Cl)cc1Cl,20.4%
12,O=C(Cn1ccc2cc(Br)ccc21)NC[C@@H]1CCCN2CCCC[C@H]12,58.3%
13,c1cc(CN2CCO[C@H]3[C@H](OCCN4CCCC4)CC[C@@H]32)co1,48%
14,CC(=O)N1CCN(C(=O)CN(C)c2ccc(Cl)cn2)CC1,25%
15,O=C(c1ccccc1)N1CC[C@H]2C[C@@H](c3nccs3)O[C@@H]2C1,-22.5%
16,COCCS(=O)(=O)Nc1ccc(-n2cncn2)c(F)c1,56.5%
17,Nc1nc(Sc2cccs2)cc(N2CC[C@H](CO)[C@H](O)C2)n1,-28%
18,O=C(COc1cccc(F)c1)N1C[C@@H](O)[C@H](N2CCCC2)C1,53.5%
19,O=C(N1CCCC1)N1CCC2(CC1)C(=O)N(CC1CC1)c1ccccc12,23.5%
20,Cn1c(C2CCCN2C(=O)CN2CSCC2=O)nc2ccccc21 (stereo not drawn),59.3%
21,Cc1nnc(C2CCN(C(=O)c3ccc4nccnc4c3)CC2)s1,51.3%
22,Nc1nc(C2CCN(C(=O)c3cnco3)CC2)cs1,18.9%
23,Cn1cccc1C(=O)N1CCCC1c1ccc(CN2CCOCC2)cn1 (stereo not drawn),13.7375%

row,Structure (SMILES),INHIBITION
1,CC(C)CC(=O)N1CCN(Cc2csc(-c3ncccn3)n2)CC1,10.6%
2,Cc1ccc(CNC(=O)CN2CCCC(Cn3cncn3)C2)cc1 (stereo not drawn),31.8%
3,Cc1ccccc1CC(=O)NS(=O)(=O)c1cccc2cnccc12,40.6%
4,O=C(c1cc(Cl)c2c(c1)OCO2)N1CCN(c2ncccn2)CC1,15.4%
5,CC[C@@H]1N(Cc2ccsc2)CCC[C@]12CCC(=O)N2C,23.2%
6,CC(=O)NCC1CCCN(C(=O)Cc2c(C)noc2C)C1 (stereo not drawn),-4.12%
7,CC1(C(=O)N2CCOCC2)CN(Cc2ccccn2)CCO1 (stereo not drawn),44.4%
8,Cc1cc(-c2cnc(C(C)C)nc2CN(C)C(=O)c2ccccn2)on1,30.4%
9,CS(=O)(=O)N1CC2(CCN(C3CCCCC3)CC2)Cc2ccccc21,32.5%
10,Cc1cc(C(=O)NCC2CCS(=O)(=O)C2)ccc1NC(=O)c1ccco1 (stereo not drawn),40.2%
11,O=C(CCCn1nnc(-c2ccc(F)cc2)n1)N1CCOCC(CO)C1 (stereo not drawn),52%
12,CCc1ccc(CN2CC[C@H]3[C@H]2CC(=O)N3Cc2cccc(C)n2)o1,30.9%
13,CCc1n[nH]c(C2CN(C(=O)c3cc4c(s3)CCC4)CCO2)n1 (stereo not drawn),-7.31%
14,O=C(c1ccoc1)N1CCCC2(CCC(=O)N2Cc2ccncc2)C1 (stereo not drawn),51.2%
15,CCC(COC)NC(=O)N1CCC(n2ccc(C(F)(F)F)n2)CC1 (stereo not drawn),-15.1%
16,Cc1ccc(C(=O)Nc2nc(C)no2)cc1,23.7%
17,Cc1cc(N2CCC(C(=O)N(C)C)CC2)nc(-c2ccncc2)n1,-148%
18,Cc1ccccc1-c1csc2c(=O)[nH]c(N3CCCC(C(=O)O)C3)nc12 (stereo not drawn),52.5%
19,Cc1cc(NC(=O)CN2CCn3c(nnc3C(C)C)C2)no1,63.9%
20,Cc1nc2c(c(C)c1CC(=O)NCc1ccc(F)cc1)c(=O)[nH]n2C,-12.1%
21,CN1CCN([C@@H]2CCN(C3CCOCC3)[C@H]2Cc2cnn(C)c2)CC1,-8.85%
22,Cc1cc(CNC(=O)C2CC(=O)N(CCN(C)C)C2)cc(C)n1 (stereo not drawn),16.5%
